Values without a mark were called inactive. For some of these results: Measured potencies and affinities stand elsewhere. Active and inactive are the calls of the source. Unless noted, how the calls were made is not given here.

The nature of experiment [1]: antimalarial activity against Dd2 strain (AID 2302;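 active means growth inhibition above 50% at the single 2 µM test dose, taken to imply half-maximal potency below 2 µM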;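 further: 0% = DMSO untreated growth and 100% = chloroquine plus artemisinin killed control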). The conditions noted are these: P. falciparum Dd2 in RBCs, LDH growth readout, 72 h; at 2 µM; active compounds read high.
Experiment [2] is described as follows: HepG2 cytotoxicity, primary screen, cytotoxicity control for P. falciparum antimalarial project, cell-based, ATP luminescence (AID 2303;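 active means inhibition above 50%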;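 further: 0% = DMSO wells and 100% = digitonin-killed cells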). Particulars: HepG2 viability, 24-48 h, at 10 µM, active compounds read high.
Experiment [3] deals with L-lactate dehydrogenase (Plasmodium falciparum (isolate CDC / Honduras)) (UniProt Q27743). As to the kind of experiment: PfLDH activity inhibition – cell lysate, 3D7 strain, counter-screen for P. falciparum growth inhibition project (AID 2304).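 Further: 0% = vehicle and 100% = reference inhibitor.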 Particulars: P. falciparum 3D7 crude extract, LDH APAD/NBT absorbance; at 2 µM; active compounds read high. (In general: A counterscreen serves to expose hits that act by an unwanted route or on another target.)
Sequence of L-lactate dehydrogenase (Plasmodium falciparum (isolate CDC / Honduras)) (Q27743 whole entry, looked up): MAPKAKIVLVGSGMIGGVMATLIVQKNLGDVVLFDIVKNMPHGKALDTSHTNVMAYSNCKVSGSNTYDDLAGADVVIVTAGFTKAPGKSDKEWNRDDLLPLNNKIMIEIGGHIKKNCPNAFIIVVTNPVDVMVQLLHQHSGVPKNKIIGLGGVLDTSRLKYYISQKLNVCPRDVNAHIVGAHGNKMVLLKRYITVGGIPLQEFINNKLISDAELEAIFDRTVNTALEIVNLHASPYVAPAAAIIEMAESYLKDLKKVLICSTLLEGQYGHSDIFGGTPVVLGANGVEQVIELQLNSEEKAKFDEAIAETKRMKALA

Experiment [4] in a line: inhibition of 3D7 malaria parasite growth – strain 3D7 (AID 2306).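 Further: 0% = DMSO wells and 100% = chloroquine plus artemisinin control wells.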 The conditions noted are these: P. falciparum 3D7 erythrocytic growth, LDH absorbance, 72 h; at 2 µM; active compounds read high.
The target of experiment [5] is Calcium-dependent protein kinase 1 (Plasmodium falciparum (isolate 3D7)) (UniProt P62344). As to the kind of experiment: PfCDPK1 kinase inhibitors, biochemical, TCAMS library (AID 1159585; cut-off not given, nearly all actives have IC50 up to about 0.98 µM;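 further: inhibitors leave more ATP so luminescence rises with inhibition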). Particulars: recombinant PfCDPK1, Kinase-Glo ATP depletion luminescence. Background: Kinase-Glo reads ATP consumption through a luciferase reaction.
Sequence of Calcium-dependent protein kinase 1 (Plasmodium falciparum (isolate 3D7)) (P62344 whole entry, looked up): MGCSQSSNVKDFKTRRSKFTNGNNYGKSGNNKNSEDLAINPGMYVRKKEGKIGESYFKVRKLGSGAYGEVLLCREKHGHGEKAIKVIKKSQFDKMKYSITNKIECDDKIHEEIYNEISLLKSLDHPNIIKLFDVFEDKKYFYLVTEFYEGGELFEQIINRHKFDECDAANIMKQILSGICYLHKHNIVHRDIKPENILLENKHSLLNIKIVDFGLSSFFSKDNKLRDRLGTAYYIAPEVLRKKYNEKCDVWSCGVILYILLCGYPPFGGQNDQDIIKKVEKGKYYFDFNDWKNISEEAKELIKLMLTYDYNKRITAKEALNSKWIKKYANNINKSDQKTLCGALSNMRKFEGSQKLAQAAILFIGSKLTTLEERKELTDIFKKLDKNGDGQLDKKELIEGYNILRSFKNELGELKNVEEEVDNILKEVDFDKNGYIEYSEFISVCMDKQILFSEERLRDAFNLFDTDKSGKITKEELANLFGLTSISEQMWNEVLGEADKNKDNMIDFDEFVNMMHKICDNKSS
Experiment [6] has as its target Plasmodium falciparum protein kinase 6 (PK6, PF3D7_1337100) (UniProt Q8IDW1). As to the kind of experiment: PfPK6 kinase inhibitors, biochemical, TCAMS library (AID 1159586). Particulars: recombinant PfPK6, Kinase-Glo ATP depletion luminescence.
Experiment [7] has as its target Protein kinase 7 (PK7), Plasmodium falciparum 3D7 (PF3D7_0213400) (UniProt Q7YTF7). The experiment in a line: inhibition of Plasmodium PK7 catalytic activity – biochemical, TCAMS antimalarial set, Kinase-Glo luminescence (AID 1159587). The conditions noted are these: recombinant PfPK7, Kinase-Glo ATP depletion luminescence.
Experiment [8] concerns the target Calcium-dependent protein kinase 4 (Plasmodium falciparum (isolate 3D7)) (UniProt Q8IBS5). The experiment in a line: PfCDPK4 kinase inhibitors, biochemical, TCAMS library (AID 1159588; cut-off not given, nearly all actives have IC50 up to about 0.91 µM). Particulars: recombinant PfCDPK4, Kinase-Glo ATP depletion luminescence.

Sequence of Calcium-dependent protein kinase 4 (Plasmodium falciparum (isolate 3D7)) (Q8IBS5 whole entry, looked up): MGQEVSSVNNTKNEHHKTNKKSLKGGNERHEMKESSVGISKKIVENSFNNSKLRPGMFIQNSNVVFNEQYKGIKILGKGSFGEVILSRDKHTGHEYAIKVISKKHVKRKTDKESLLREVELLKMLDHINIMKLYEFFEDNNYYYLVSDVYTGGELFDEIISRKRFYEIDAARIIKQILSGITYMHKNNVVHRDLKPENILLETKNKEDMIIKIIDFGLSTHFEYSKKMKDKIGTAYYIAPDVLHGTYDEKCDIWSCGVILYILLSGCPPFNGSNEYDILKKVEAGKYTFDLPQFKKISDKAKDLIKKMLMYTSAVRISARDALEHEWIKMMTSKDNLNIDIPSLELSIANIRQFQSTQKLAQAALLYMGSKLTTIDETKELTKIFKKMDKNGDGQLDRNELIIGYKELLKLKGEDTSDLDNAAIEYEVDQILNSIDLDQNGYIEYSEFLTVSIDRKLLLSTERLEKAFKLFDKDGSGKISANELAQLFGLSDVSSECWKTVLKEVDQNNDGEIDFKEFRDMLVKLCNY
Sequence of Plasmodium falciparum protein kinase 6 (PK6, PF3D7_1337100) (Q8IDW1 1-305): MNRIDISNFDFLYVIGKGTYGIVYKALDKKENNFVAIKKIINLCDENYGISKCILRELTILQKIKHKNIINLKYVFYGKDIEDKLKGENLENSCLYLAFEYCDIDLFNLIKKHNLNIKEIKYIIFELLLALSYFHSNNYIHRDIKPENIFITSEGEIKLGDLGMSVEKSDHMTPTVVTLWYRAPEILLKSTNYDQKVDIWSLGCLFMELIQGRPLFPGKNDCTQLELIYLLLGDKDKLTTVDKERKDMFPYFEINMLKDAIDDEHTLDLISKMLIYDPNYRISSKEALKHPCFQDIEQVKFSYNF
Sequence of Protein kinase 7 (PK7), Plasmodium falciparum 3D7 (PF3D7_0213400) (Q7YTF7 1-343): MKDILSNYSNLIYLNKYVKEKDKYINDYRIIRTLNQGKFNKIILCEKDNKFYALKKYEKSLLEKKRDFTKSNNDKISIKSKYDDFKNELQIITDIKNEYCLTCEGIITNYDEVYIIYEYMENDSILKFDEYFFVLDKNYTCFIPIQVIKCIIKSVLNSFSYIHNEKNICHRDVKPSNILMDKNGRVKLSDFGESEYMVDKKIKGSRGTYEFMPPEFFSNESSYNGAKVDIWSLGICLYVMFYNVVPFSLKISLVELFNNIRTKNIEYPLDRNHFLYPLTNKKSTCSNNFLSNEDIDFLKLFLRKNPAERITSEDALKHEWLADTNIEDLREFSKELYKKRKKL

The term inhibition denotes the change of the read-out against control, counted positive when it falls. For `O=c1cc(NCCCNC2CCc3ccc(Cl)cc32)[nH]c2ccccc12` (stereo not given), the growth inhibition in experiment [1] was 39%; in experiment [4] it was 92% (active). Besides, the inhibition in experiment [2] was -2%; in experiment [3], 3%. Further, the outcome in experiment [5], in experiment [6], in experiment [7] and in experiment [8] was inactive.
Turning to `O=C(CCc1cccnc1)Nc1ccc(-c2cccc(-c3nc4ccc(F)cc4[nH]3)c2)cc1`, the growth inhibition in experiment [1] is 9%; in experiment [4] it was 86% (active). Besides, the inhibition in experiment [2] is 67% (active); in experiment [3] it was 2%. Further, the result in experiment [5], in experiment [6], in experiment [7] and in experiment [8] was inactive.
For `CCCCN1Cc2c(n(CC(=O)Nc3ccccc3)c3cc(-c4ccccc4)nn3c2=O)C1=O`, the growth inhibition was 60% (active) in experiment [1] and 92% (active) in experiment [4]. Besides, the inhibition was 1% in experiment [2] and -1% in experiment [3]. Moreover, the result in experiment [5], in experiment [6], in experiment [7] and in experiment [8] was inactive.
Consider `COc1cc2nc(N3CCC(CNC(=O)c4ccc(-c5ccc(C(F)(F)F)cc5)cc4)CC3)nc(N)c2cc1OC`, for which the growth inhibition in experiment [1] and in experiment [4] was 100% (active) each time. For the same molecule, the inhibition in experiment [2] is 94% (active); in experiment [3], 3%. Moreover, the outcome in experiment [5], in experiment [6], in experiment [7] and in experiment [8] was inactive.
As to `COc1ccc2nccc(N3CCC(NCCNCc4ccc5c(n4)NC(=O)CS5)C3)c2n1` (stereo not given), the growth inhibition in experiment [1] is 5%; in experiment [4], 100% (active). For the same molecule, the inhibition in experiment [2] and in experiment [3] was -4% throughout. The outcome in experiment [5], in experiment [6], in experiment [7] and in experiment [8] was inactive.
`O=C(Nc1ccc(-c2cccc(-c3nc4ccc(F)cc4[nH]3)c2)cc1)c1ccncc1`: the values for the growth inhibition in experiment [1] and in experiment [4] were 18% and 96% (active), respectively. The inhibition in experiment [2] was 58% (active); in experiment [3] it was -5%. The result in experiment [5], in experiment [6], in experiment [7] and in experiment [8] was inactive.
For the molecule `O=C(c1ccc(-c2cccc(-c3nc4ccc(F)cc4[nH]3)c2)cc1)N1CCCCC1CN1CCC(O)C1` (stereo not given), the figures for the growth inhibition in experiment [1] and in experiment [4] were -4% and 91% (active), respectively. In addition, the inhibition in experiment [2] was 11%; in experiment [3], -1%. The outcome in experiment [5], in experiment [6], in experiment [7] and in experiment [8] was inactive.
With `CC(C)CCNCc1ccc(OCc2ccccc2COc2ccc(CNCCC(C)C)cc2I)c(I)c1`, the growth inhibition was 78% (active) in experiment [1] and 101% (active) in experiment [4]. Besides, the inhibition is 99% (active) in experiment [2] and 0% in experiment [3]. For the same molecule, the result in experiment [5], in experiment [6], in experiment [7] and in experiment [8] was inactive.
In the case of `CCOC(=O)c1ccc(NC(=O)NCCCC2CCCN(CCCCCNC(=O)/C=C/c3ccc(Cl)c(Cl)c3)C2)cc1` (stereo not given), the results for the growth inhibition in experiment [1] and in experiment [4] were 30% and 96% (active), respectively. Also, the inhibition in experiment [2] is 14%; in experiment [3] it was -2%. For the same molecule, the outcome in experiment [5], in experiment [6], in experiment [7] and in experiment [8] was inactive.
As to `CC1(C)CCNc2cc(NC(=O)c3ccc(-c4ncccc4C(F)(F)F)cc3)ccc21`, the growth inhibition in experiment [1] was 86% (active); in experiment [4], 97% (active). For the same molecule, the inhibition in experiment [2] is 7%; in experiment [3] it was -3%. Besides, the result in experiment [5], in experiment [6], in experiment [7] and in experiment [8] was inactive.
Consider `O=S(=O)(Nc1ccc2nccc(N3CCNCC3)c2c1)c1ccc(-c2ccccc2)cc1`, for which the growth inhibition in experiment [1] is -1%; in experiment [4], 101% (active). Further, the inhibition in experiment [2] is -3%; in experiment [3] it was -2%. For the same molecule, the outcome in experiment [5], in experiment [6], in experiment [7] and in experiment [8] was inactive.
On to `Cc1cc(C(F)(F)F)n2nc(C(=O)N(Cc3cncn3Cc3cccc(F)c3)CC3CC3)cc2n1`, for which the growth inhibition in experiment [1] is 92% (active); in experiment [4] it was 101% (active). Moreover, the inhibition is -2% in experiment [2] and 3% in experiment [3]. Further, the outcome in experiment [5], in experiment [6], in experiment [7] and in experiment [8] was inactive.
In the case of `CC1(C)N=C(N)N=C(N)N1c1ccc([N+](=O)[O-])cc1`, the growth inhibition in experiment [1] was 1%; in experiment [4], 93% (active). The inhibition in experiment [2] is 3%; in experiment [3], -3%. Moreover, the outcome in experiment [5], in experiment [6], in experiment [7] and in experiment [8] was inactive.
As to `CCOc1ccc(C2CCN(CCCCNC(=O)c3ccc(NC(=O)c4ccc(Cl)cc4)cc3)CC2)c(CC)c1`, the values for the growth inhibition in experiment [1] and in experiment [4] were 64% (active) and 100% (active), respectively. Besides, the inhibition is 44% in experiment [2] and -4% in experiment [3]. For the same molecule, the result in experiment [5], in experiment [6], in experiment [7] and in experiment [8] was inactive.
On to `O=c1cc(NCCCNCc2cc3ccccc3s2)[nH]c2ccccc12`, for which the growth inhibition in experiment [1] is -3%; in experiment [4], 89% (active). Also, the inhibition in experiment [2] is 3%; in experiment [3], -1%. For the same molecule, the outcome in experiment [5], in experiment [6], in experiment [7] and in experiment [8] was inactive.
Turning to `CC(C)N(Cc1cnc2nc(N)nc(N)c2n1)c1ccc(Cl)c(Cl)c1`, the figures for the growth inhibition in experiment [1] and in experiment [4] were 98% (active) and 101% (active), respectively. Besides, the inhibition in experiment [2] is 63% (active); in experiment [3], -3%. The result in experiment [5], in experiment [6], in experiment [7] and in experiment [8] was inactive.
Take `COc1ccc2nccc(NC(=O)C3(O)CCC(NCc4ncc5c(c4Cl)OCCO5)CC3)c2n1` (stereo not given): the growth inhibition was 59% (active) in experiment [1] and 83% (active) in experiment [4]. Moreover, the inhibition was 21% in experiment [2] and -1% in experiment [3]. Moreover, the outcome in experiment [5], in experiment [6], in experiment [7] and in experiment [8] was inactive.
As for `NC(Cc1cccc(I)c1)C(=O)NCC1CCCO1` (stereo not given), the growth inhibition in experiment [1] was 50% (active); in experiment [4], 98% (active). Further, the figures for the inhibition in experiment [2] and in experiment [3] were 52% (active) and 1%, respectively. Also, the outcome in experiment [5], in experiment [6], in experiment [7] and in experiment [8] was inactive.
Take `CC(C)(C)c1ccccc1OCCCON1C(N)=NC(N)=NC1(C)C`: the growth inhibition in experiment [1] is 98% (active); in experiment [4] it was 95% (active). For the same molecule, the values for the inhibition in experiment [2] and in experiment [3] were 63% (active) and 5%, respectively. Moreover, the result in experiment [5], in experiment [6], in experiment [7] and in experiment [8] was inactive.
On to `CC(C)(C)c1cc(C(=O)N2CCN(c3cnccn3)CC2)n(Cc2ccccc2)n1`, for which the growth inhibition was 33% in experiment [1] and 92% (active) in experiment [4]. Moreover, the inhibition was -1% in experiment [2] and -4% in experiment [3]. For the same molecule, the outcome in experiment [5], in experiment [6], in experiment [7] and in experiment [8] was inactive.

The values are drawn from PubChem BioAssay.
